RORg inh: ROR gamma (mouse) transcription inhibition | hit rate 5.4% among 310,000 | Potency, µM (highest dose often 53.6 µM), without a hit: at the top dose activity change, negative = inhibition, hits mostly inhibitors | Drosophila S2 Gal4-RORgamma UAS-luciferase reporter, 20 h | P51450 | AID 2551; further: nearly all actives have a fitted effect of over 60% in size
Target sequence (P51450 whole entry, looked up, the tested form may be a part): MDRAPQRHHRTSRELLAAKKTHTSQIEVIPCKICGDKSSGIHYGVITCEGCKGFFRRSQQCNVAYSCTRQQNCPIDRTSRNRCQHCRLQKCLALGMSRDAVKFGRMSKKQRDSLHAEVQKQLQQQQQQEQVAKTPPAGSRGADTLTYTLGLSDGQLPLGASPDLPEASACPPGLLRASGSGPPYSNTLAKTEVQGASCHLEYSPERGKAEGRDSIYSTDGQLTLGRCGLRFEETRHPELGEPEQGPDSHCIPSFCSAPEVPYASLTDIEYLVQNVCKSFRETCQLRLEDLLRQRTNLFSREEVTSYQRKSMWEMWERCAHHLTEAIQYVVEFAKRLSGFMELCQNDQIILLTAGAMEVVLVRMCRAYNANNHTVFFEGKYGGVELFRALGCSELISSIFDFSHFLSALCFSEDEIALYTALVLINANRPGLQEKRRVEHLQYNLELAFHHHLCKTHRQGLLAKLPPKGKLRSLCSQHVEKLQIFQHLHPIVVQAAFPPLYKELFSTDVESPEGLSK
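Drosophila S2 cells stably expressing Gal4-DBD/mouse RORγ fusion under metallothionein promoter plus UAS-luciferase; compound 1 h, then 700 uM CuSO4 induction for 20 h at ambient temperature; inhibition read as reduced luminescence.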
VP16 counter: inhibits Gal4-VP16 luciferase reporter, ROR gamma counter-screen. Drosophila S2 Gal4-VP16 UAS-luciferase, luminescence, 20 h. Potency, µM (highest dose often 53.6 µM), without a hit: at the highest dose activity, negative = inhibition, most hits filed as inhibitors. hit rate 3.5% among 310,000. AID 2546;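 further: Gal4-VP16 expression switched on by copper sulfate through the metallothionein promoter; nearly all actives have a fitted effect of over 50% in size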
TDP1 cell CPT: growth inhibition of DT40 Tdp1-/-;hTDP1 cells with camptothecin (screen for TDP1 inhibitors); Potency, µM (highest dose often 46.2 µM), for inactives: at the top dose activity change, negative = growth inhibition, usual class: inhibitors; chicken DT40 Tdp1-/-;hTDP1 cells + 20 nM CPT, ATP luminescence, 48 h; hit rate 12% among 420,000; further: nearly all actives have a fitted effect of over 55% in size
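Chicken DT40 Tdp1-/- cells stably complemented with human TDP1 were seeded at 400 cells/well in medium containing 20 nM camptothecin, exposed to pin-transferred compounds, and grown at 37 °C for at least 48 hr. Viability was read as ATP luminescence.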
ELG1 DNA repair: inhibitors of ELG1-dependent DNA repair in HEK293T cells; HEK293T ELG1-luciferase reporter, luminescence, 16 h; DNA damage induced by 5-fluorouridine; Potency, µM (highest dose often 46.1 µM), for inactives: at the highest dose activity change, negative = inhibition, usual class: inhibitors; hit rate 2.3% among 330,000; AID 504467; further: nearly all actives have a fitted effect of over 55% in size
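In this reporter screen, reduction of luminescence relative to DMSO vehicle indicated activity. Compounds and 5-fluorouridine were added together to 2,000 cells per well, incubated for 16 hr at 37 °C, then developed with ONE-Glo.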
DT40 TDP1 no CPT: qHTS for Inhibitors of human tyrosyl-DNA phosphodiesterase 1 (TDP1): qHTS in cells in absence of CPT; DT40 Tdp1-/- hTDP1 cells, no CPT, ATP luminescence, 48 h; Potency, µM (highest dose often 46.2 µM), inactives show at the highest dose activity change, negative = growth inhibition, actives largely listed as inhibitors; hit rate 15% among 420,000; further: nearly all actives have a fitted effect of over 55% in size
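DT40 Tdp1-/-;hTDP1 cells, no CPT (DMSO vehicle only), 400 cells/well; compounds pin-transferred; ≥48 hr, 37 °C; CellTiter-Glo 30 min RT dark, luminescence read.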
ALOX12 inh: blocks human arachidonate 12S-lipoxygenase; hit rate 1.1% among 580,000; purified 12hLO, xylenol orange hydroperoxide absorbance; Potency, µM (titrated, usually from 108 µM), for the others: top-dose activity change, negative = inhibition, hits mostly inhibitors
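Purified human 12hLO (150 nM final) in 25 mM Hepes, 0.01% Triton X-100, pH 7.0 was preincubated 15 min at room temperature with compound. Then 40 uM arachidonic acid was added, 30 min. Hydroperoxide was read by Fe-XO absorbance ratio 573/405 nm.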
* hit, by the source's call; ? = inconclusive; / = no result shown; [ ] = remark or other dose. The list is not random: actives were taken first. Their share in the collection is about 15%. The call rests on the fitted dose curve; in most records, active means well fitted curve in the direction sought with a large enough effect; inconclusive means small, poorly fitted or top-dose-only effect, or another doubt; inactive means no such curve, though single readings can be large; an effect the other way counts as inactive or inconclusive. On the % scale 0 is the no-effect control and ±100 the full control effect; potency means the concentration at half of the fitted maximal effect.

SMILES	RORg inh	VP16 counter	TDP1 cell CPT	ELG1 DNA repair	DT40 TDP1 no CPT	ALOX12 inh
COc1ccc(CCNC(=O)CSc2nnc(-c3cccc(C)c3)o2)cc1OC	31%	-2%	-24%	?	-2%	-11%
CC1CCN(c2ncnc3c2c(-c2ccccc2)cn3-c2ccc(Br)cc2)CC1	/	/	0%	/	14%	-18%
COc1ccc(CC(=O)NC(C)c2nnc(SCc3ccc(Cl)cc3Cl)n2C)cc1 (configuration not stated)	/	/	/	/	/	17%
COCCN1CCOC2(CCN([S+](=O)([O-])c3ccccc3C)CC2)C1=O	/	/	/	/	/	-10%[176 µM]
Cc1ccc(-c2cc3ccccn3c2C=O)cc1C	/	/	/	/	/	16µM*
COCCOC(=O)c1c(NC(=O)CN2c3ccccc3CC2C)sc(C(N)=O)c1C (configuration not stated)	-12%	6%	?	9.2µM*	?	5%
CCCCOc1ccc(S(=O)(=O)Nc2ccc(-c3ccc(N4CCCCCC4)nn3)cc2)cc1	/	/	13µM*	/	?	-25%
C[C@@H]1CN([C@H](C)CO)C(=O)c2c(c3ccccc3n2C)-c2ccccc2CO[C@@H]1CN(C)C(=O)Nc1ccc2c(c1)OCO2	/	/	?	/	?	0%
Cc1ccc(NC(=S)N(CCN(C)C)C(C)c2cccnc2)cc1 (configuration not stated)	-35%	-2%[10 µM]	5%	-7%	24%	0%
CC(=O)Nc1ccc(-c2csc(Nc3ccccn3)n2)cc1	21%	-4%	?	?	-25%	-20%
CCCCNc1c(-c2ccc(F)cc2)nc2nc(C)cc(C)n12	/	/	?	/	?	-6%
COc1cc(C(CC(=O)Nc2ccc(Br)cn2)N2Cc3ccccc3C2=O)cc(OC)c1OC (configuration not stated)	/	/	?	/	?	-24%
CCOC(=O)c1c(CSc2ccc(CC)cc2)oc2ccc(O)c(CN(C)C)c12	?	?	8.2µM*	-16%	7.3µM*	?
CCCCn1c(O)c(/C=C/C=C/C=Nc2ccccc2)sc1=S	13%	?	12µM*	6%	15µM*	13µM*
CCOC(=O)C1CCN(c2nc3cc(OC)ccc3cc2C#N)CC1	17%	-1%	-17%	?	-14%	-12%
COc1ccccc1CNc1cc(-c2ccccc2C)ncn1	-2%	-3%	4.1µM*	/	4.1µM*	?
COc1ccc(CN2CCC(C(=O)Nc3ccc(Oc4cccnc4)cc3)CC2)c(C)c1C	-6%	?	?	-16%	2.9µM*	1%
N/C(=N\OC(=O)c1ccccc1Cl)c1ccncc1	?	?	-28%	23µM*	-14%	1%
COc1ccc(NC(=O)Nc2ccc(O)c3ccccc23)cc1	/	/	5.8µM*	/	13µM*	?
CCCSc1nc(C)cc(C)c1S(=O)(=O)c1ccccc1C	-6%	-20%	16µM*	-26%	7.3µM*	0%
Cc1ccc(NC(=O)c2cnc(SCC(=O)NCC3CCCO3)n(C)c2=O)cc1C (configuration not stated)	/	/	21µM*	?	23µM*	10%
COc1ccc(-c2ocnc2C(=O)Nc2ccc(Cl)cc2)cc1OC	/	/	/	/	/	1%
COC(=O)c1ccc(CSc2nc3ccccc3c(=O)n2Cc2ccco2)o1	-10%	-24%	23µM*	?	16µM*	-2%
